From PubChem BioAssay AID1845226 (National Center for Advancing Translational Sciences (NCATS), 2023)
Records with an inconclusive call do not appear. Where a call stands in place of a potency, no number is given. Calls of active or inactive are those of the source. Calls follow the shape of the dose curve; as a rule, active = well fitted inhibition curve with a large enough effect; inconclusive = small, poorly fitted or top-dose-only effect; inactive = no such curve, though single readings can be large or run the other way.

Test: Confirmatory fluorescence-based thiol-reactive (MSTI) qHTS assay for identification of artifact compounds
In short: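 Compounds, dosed in qHTS format, were mixed with 4 uM MSTI probe in 1X PBS pH 7.4 containing 2% DMSO. After 1 hour at room temperature in the dark, fluorescence was measured.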
Potency is read from the fitted curve at half-maximal effect.

Structure (SMILES)	Potency
Clc1ccc(CNc2cc(-c3ccc4c(c3)OCO4)ncn2)cc1	inactive
Cc1nn(C(=O)COc2ccccc2Br)c(C)c1Sc1ccccc1	inactive
CCOC(=O)c1c(NC(=O)c2ccc(S(=O)(=O)N(CC)CC)cc2)sc2c1CCCCC2	inactive
COc1ccc(-c2coc3cc(O)ccc3c2=O)c(OC)c1O	inactive
Oc1c(C(c2ccccc2F)N2CCN(Cc3ccccc3)CC2)sc2nc(-c3ccco3)nn12 (configuration not stated)	inactive
Cc1cccc(NC(=O)CSc2nc3c([nH]c4ccccc43)c(=O)n2C)c1	inactive
O=C(CSc1nccn1C1CCCC1)Nc1ccc(C(F)(F)F)cc1	inactive
COc1ccc(CNC(=O)c2nnn(CC(=O)Nc3cc(C)cc(C)c3)c2N)cc1	inactive
CC(C)C(=O)OC1=CN(Cc2ccccc2)S(=O)(=O)c2ccccc21	inactive
CC1(C)S[C@@H]2[C@H](NC(=O)[C@H](N)c3ccccc3)C(=O)N2[C@H]1C(=O)O	inactive
CCCCn1c(-c2ccc(C)cc2)c(C)n2c3c(=O)n(C)c(=O)n(C)c3nc12	inactive
Cc1ccc(OCc2nc3ccccc3n2Cc2ccccc2Cl)cc1	inactive
O=C1CC(c2ccc(O)c(O)c2)Oc2cc(O)cc(O)c21 (configuration not stated)	inactive
CCOc1ccc(C(=O)N2CCC(c3nc(-c4ccc(S(=O)(=O)N5CCCC5)cc4)no3)CC2)cc1	inactive
Cc1ccc2cccc(NC(=O)c3ccc(-c4cccc([N+](=O)[O-])c4)o3)c2n1	inactive
COc1ccc(-c2cc3ccc(O)c(CN4CCOCC4)c3oc2=O)cc1OC	inactive
CCOc1ccc(CNC(=O)c2cnc(SC)nc2CC)cc1	inactive
Cc1ccc(Cn2ccc(NC(=O)c3cc(-c4ccc(Cl)c(Cl)c4)on3)n2)cc1	inactive
Cc1ccc(Cn2cc(CCC(=O)NC3CCCCC3)c3ccccc32)cc1	inactive
COc1ccc(/C=C/c2cc(O)cc(O[C@H]3OC(CO)C(O)C(O)C3O)c2)cc1 (some centres not stated)	inactive
COc1ccccc1N1CCN(c2ncnc3c2cnn3-c2ccc(C)cc2)CC1	inactive
O=C(Nc1cccc(Cc2ccccc2)c1)c1ccc(-c2cccc([N+](=O)[O-])c2)o1	inactive
CCC(Sc1ncc(S(=O)(=O)c2ccc(Cl)cc2)c(=O)[nH]1)C(=O)Nc1ccc(OC)cc1 (configuration not stated)	inactive
O=C1CCCC2=C1C(c1[nH]ncc1Cl)NC(=NCCc1ccccc1)N2 (configuration not stated)	inactive

Structure (SMILES)	Potency
Cc1ccc(NC(=O)CC2Nc3cccc4cccc(c34)NC2=O)cc1 (configuration not stated)	1540 nM (active)
Cc1ccc(OCCn2c(CCNC(=O)c3c(F)cccc3F)nc3ccccc32)cc1	inactive
COc1ccc(CNC(=O)CCc2c(C)nc3c4cccnc4nn3c2C)cc1	inactive
COC(=O)c1ccc(NC(=O)CC2C(=O)N(c3ccccc3)C(=O)N2Cc2cccs2)cc1 (configuration not stated)	inactive
CCCS(=O)(=O)N1CC(=O)N(c2ccc(C)cc2)C(C)(C(=O)NC2CCCCCC2)C1 (configuration not stated)	inactive
COc1ccc(CNC(=O)c2cc3sccc3n2Cc2ccc(C)cc2)cc1	inactive
O=C(O)CCc1c2ccc(=O)c(O)c-2oc2c(O)c(O)ccc12	1090 nM (active)
CC1(C)S[C@@H]2[C@H](NC(=O)C3(N)CCCCC3)C(=O)N2[C@H]1C(=O)O	inactive
O=c1cc(-c2cc(O)c(O)c(O)c2)oc2cc(O)cc(O)c12	12200 nM (active)
c1coc(-c2nc3cc4ccccc4cc3nc2-c2ccco2)c1	970 nM (active)
COc1cc(NC(=O)c2ccc(C)cc2)ccc1NC(=O)c1cc2ccccc2o1	inactive
COc1ccc(OCc2nnc(-c3ccccc3)o2)cc1	inactive
Cc1ccc2cccc(NS(=O)(=O)c3ccccc3[N+](=O)[O-])c2n1	4330 nM (active)
CCSc1ncc(Cl)c(C(=O)Nc2c(C(=O)Nc3cccc(C)c3)oc3ccccc23)n1	inactive
Cc1sc2ncn(CC(=O)N3CCN(c4ccccc4)CC3)c(=O)c2c1S(=O)(=O)N1CCC(C)CC1	inactive
Cc1cc(C(=O)N2CCN(c3cccc(Cl)c3)CC2)c2c(C)nn(-c3ccccc3Cl)c2n1	inactive
COc1cc2c(C(=O)N3CCN(c4ccc(F)cc4)CC3)cn(CC(C)C)c(=O)c2cc1OC	inactive
Clc1ccccc1Cn1c(-c2cccs2)nc2ccccc21	inactive
COC(=O)c1ccc(NC(=O)CC2C(=O)N(c3ccccc3)C(=O)N2Cc2ccco2)cc1 (configuration not stated)	inactive
COc1ccc(NC(=O)c2ccco2)cc1NC(=O)c1ccccc1[N+](=O)[O-]	inactive
CCc1ccc2c(O)c3c(cc2c1C(=O)OC)C(=O)c1c(O)ccc(O)c1C3=O	386 nM (active)
Cc1ccc(CN(Cc2ccco2)C(=O)COc2ccc(Cl)cc2Cl)cc1	inactive
COc1ccc(-c2cc(C(F)(F)F)n3nc(-c4ccc(Cl)cc4)cc3n2)cc1OC	inactive
